According to PubChem BioAssay AID1347417 (National Center for Advancing Translational Sciences (NCATS), 2020):
In all, about 120,000 compounds went through this assay and about 5,300 (4.4%) were called active. About 22% were inconclusive and are not listed. What follows is part of a selection rich in actives, with near analogues and random picks from the rest. Unmarked numbers belong to inactive results. The call rests on the fitted dose curve; in most records, active means well fitted inhibition curve with a large enough effect; inconclusive means small, poorly fitted or top-dose-only effect; inactive means no such curve, though single readings can be large or run the other way.

Test: qHTS Primary assay for Inhibitors of Plasmodium falciparum Dd2 growth in vitro; further: nearly all actives have a fitted effect of over 65% in size;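 on activity, negative = inhibition: plate controls were DMSO vehicle for no effect and reference drug for full effect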
Details: P. falciparum Dd2 growth, SYBR Green, 72 h; series mostly up to 28.9 µM; activity, negative = inhibition: at the top concentration
Method in brief: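 Readout: SYBR Green fluorescence, 485 nm excitation, 535 nm emission, after ~16 h lysis at 37C. Before that, Dd2-infected red cells (2.5% hematocrit) grew 72 h with compound, 29 uM top final concentration.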
Potency means the concentration at half of the fitted maximal effect.

SMILES | activity, negative = inhibition | outcome | Potency
O=C(N[C@@H]1CCOC[C@H]1Oc1ccccn1)c1cc(C2CC2)no1 | -7.6% | – | –
O=C1Nc2ccccc2CC12CCN2Cc1cncs1 (configuration not stated) | -13% [at 44.1 µM] | – | –
CCc1ccc(NC(=O)c2cc(S(=O)(=O)NC3CCCCCC3)ccc2F)cc1 | – | – | 7.94 µM (active)
CNC(=O)[C@H]1C[C@H](Oc2ccccc2)CN1C(=O)c1ccccc1 | -11% | – | –
CN(C)c1ccc2ncc(Nc3ccccc3F)n2n1 | -14.7% [at 44.1 µM] | – | –
COc1ccc(N2CCC(NC(=O)c3ccc(N(C)C)cc3)C2=O)cc1 (configuration not stated) | -12% | – | –
CC(C)=CCC1(CO)CCCN(Cc2ccccc2OCCO)C1 (configuration not stated) | – | – | 12.6 µM (active)
C[S+](=O)([O-])N1CC2ON=C(C(=O)O)C2C1 (configuration not stated) | 15.9% [at 44.1 µM] | – | –
O=C(NC[C@H]1OC[C@@H](NC2CCOCC2)[C@@H]1O)C1CCCC1 | – | inactive [at 44.1 µM] | –
C#CCOc1ccc(C2CC(=O)Nc3c2c(C)nn3-c2nc(C)cc(C)n2)cc1 (configuration not stated) | -28.9% | – | –
CCNC(=O)[C@@H]1C[C@H](N)CN1C(=O)[C@@H](C)c1ccc2cc(OC)ccc2c1 | -4.1% | – | –
COc1ccc(CCNC(=O)c2nn(C)c3c2CSc2ccccc2-3)cc1OC | -1.26% | – | –
O=C(O)CN1CC2(CCC1=O)CCN(C(=O)C1CNC(=O)C1)CC2 (configuration not stated) | -11.9% | – | –
O=C(c1ccccc1F)N1CCCC2(C1)C(=NC1CCCCC1)NC(=O)N2c1cc(F)cc(F)c1 (configuration not stated) | -4.93% | – | –
O=C(NC1CCCC1)N1CC2CC(C1)[C@H]1CCCC(=O)N1C2 (some centres not stated) | 6.81% | – | –
CC1=C[C@@H](CN2CCN(CCO)CC2)[C@H](C(C)C)C[C@H]1Cc1nnc(-c2ccc(C)cc2)o1 | -0.227% | – | –
COCCN1C(=O)c2cccn2CC1CNS(=O)(=O)c1c(C)noc1C (configuration not stated) | -0.664% | – | –
CC(=O)N1CC2(CCN(C(=O)CCC(=O)O)CC2)Cc2ccccc21 | -0.797% | – | –
O=C(O)c1ccc(CSc2nc3cccnc3n2Cc2cccc(F)c2)cc1 | -8.45% | – | –
CC(=O)N[C@@H]1Cc2ccccc2[C@H]1n1ccnc1-c1cc2n(n1)CCNC2 | -0.272% | – | –
O=C(Nc1ccccc1)N1CCc2nc(-c3ccccc3)nc(-c3ccc(Cl)cc3)c2C1 | – | – | 10 µM (active)
O=C(CSc1nc(=O)[nH]c2c1CCCC2)Nc1cc(C(F)(F)F)ccc1Cl | -24.7% | – | –
Cc1c(NS(=O)(=O)c2ccc(Cl)cc2)c(=O)n(-c2ccccc2)n1C | – | inactive | –
COc1cccc(NC(=O)CN2C(=O)c3ccccc3Sc3ncccc32)c1 | -15.6% | – | –
CC(=O)NCCc1ncc(C)n1C1CCCCC1 | -23.6% | – | –
COc1ccc(CN2C(=O)CO[C@H]3CN(C(=O)C4CC4)C[C@H]32)cc1 | 18.4% [at 44.1 µM] | – | –

SMILES | activity, negative = inhibition | outcome | Potency
CC(C)c1csc(CN2CCN(c3ncccc3C#N)CC2)n1 | – | inactive | –
C[C@]1(O)CCN(C(=O)c2ccc(N3CC(=O)NC3=O)cc2)C[C@@H]1O | -0.0782% | – | –
Cc1ccc(NC(=O)N2CCc3[nH]c4ccc(F)cc4c3C2)cc1C | -6.52% | – | –
Cc1ccccc1NC(=O)c1cc2c([nH]c1=O)CC(C)(C)CC2=O | -3.79% | – | –
Cc1oc(-c2cccc(Oc3ccccc3)c2)nc1CN1CCOC(CCN)C1 (configuration not stated) | – | – | 7.08 µM (active)
O=C1NCCCCCCN(Cc2ccncc2)[C@@H]2CN(C(=O)Nc3ccc4c(c3)OCCO4)CC[C@@H]12 | – | inactive | –
COCCOC1CN(C2CCN(C(=O)c3ccc(OC)nc3)CC2)C12CCCCC2 (configuration not stated) | -1.15% | – | –
Cc1ccc(Oc2c(C(F)(F)F)oc3c(CN4CCCCC4)c(O)ccc3c2=O)cc1 | – | – | 3.55 µM (active)
CCc1ccc(CNC(=O)c2cc3c(=O)n(CC)c4ccccc4c3s2)cc1 | -2.37% | – | –
Cc1ccccc1CN1CCC(N2CCCC(C(=O)NC3CC3)C2)CC1 (configuration not stated) | -22.1% | – | –
Cc1ccc2c(C(=O)O)cc(NC(=O)C(C)C)cc2n1 | 24% | – | –
O=C1Cc2c(-c3ccc(Oc4ccccc4)cc3)n[nH]c2CN1CCc1ccncc1 | – | – | 11.2 µM (active)
COc1ccc(-n2c(=O)c3ccccc3n(Cc3ccccc3Cl)c2=O)cc1 | 10.2% | – | –
NS(=O)(=O)c1ccc(F)c(C(=O)NCc2ccc3nonc3c2)c1 | -3.1% | – | –
CCC(=O)N1N=C(c2ccc(OC)cc2)CC1c1cn(-c2ccccc2)nc1-c1cccs1 (configuration not stated) | – | – | 11.2 µM (active)
Cc1ccc(CN2C(=O)[C@@H]3C[C@@H](O)CN3C3(CN(Cc4ccncc4)C3)C2=O)o1 | – | inactive | –
Cc1ccccc1CN1CCC(CNC(=O)c2cc3ccc4cccnc4c3[nH]2)CC1 | – | – | 10 µM (active)
Cc1oc2ncnc(N3CCCCC3)c2c1C(=O)N1CCN(c2cccc(Cl)c2)CC1 | – | inactive | –
COCc1cn([C@H]2CO[C@H]3[C@@H]2OC[C@H]3OC(=O)Nc2cccc(C#N)c2)nn1 | – | inactive [at 44.1 µM] | –
O=[S+]([O-])(c1ccc(Br)cc1)c1nnn2c1nc(NC1CC1)c1ccccc12 | -7.76% | – | –
COC[C@@H]1CN(S(=O)(=O)c2cccc(F)c2)C[C@H]1c1ccncc1 | 2.93% | – | –
COc1ccc(-c2nc(-c3ccccc3)nc3c2CN(C(=O)c2ccc(C)cc2)CC3)cc1 | – | – | 11.2 µM (active)
O=C(Cn1cc(SCc2cccc(Cl)c2)c2ccccc21)N1CCCCC1 | -16.6% | – | –
COCCOCC(=O)N1CCC2(CC1)NCCc1c2[nH]c2ccccc12 | -26.8% | – | –
CC(C)C(=O)N1CCC(OC2CCN(Cc3ccccc3)CC2)CC1 | -28.6% | – | –
O=C1NC(=NC2CCCCC2)C2(CCCN(S(=O)(=O)c3cccs3)C2)N1c1cc(F)cc(F)c1 (configuration not stated) | -26.6% | – | –
